B1: uchl1_2_7553 (protein)
chain: KTKFVGVLVTIRAVNPETGKEYRSRRTLIGTADAIEALAEEVYELVLRFKEATGAPVEVDVRVYVSDEETAERAREAFKKLEERLKAEGVKARVEVTVVK
B2: uchl1_2_7546 (protein)
chain: KTQFVGALVKMEAYDEETGKTYKSTRTLIGTADAIEKMAEEIYELALNFKDTVGVPVKVKVDVVVASEETKKKAEAALKKMKEKLKKEGIEVEVKVTVVE
B3: uchl1_2_7530 (protein)
chain: KAEFVGALLTLTARDAETGETFRSRRTLIGTADAIEALMAEIEELALRFQADVGVPVTADIHVVVSNEETAERVREALARMAERLAAEGITVNVTVTVVR
B4: uchl1_2_7542 (protein)
chain: KPKFIGLKVTLTSYDEKTGKTYKATRTLIGTESGIEAMAKEVGELVRTFYDATGVPVKVDVTIVSSDEEVAKKLEEALRKMEEELKKEGVPVELNIKKEV
B5: uchl1_2_7524 (protein)
chain: KTVFVGALVTLEAEDKETGKVYRYRRNLIGTESAIEALAKEVKELVLNFKEAVGLPVKATVHIVASREEVLKKAVEEFEKMAKELAKEGIEVEITSELTK
B6: uchl1_2_7544 (protein)
chain: KTKFVGVKVTLTSYDEKTGKEYKSTHTLIGTEEAVEAMAKEIAELIRTFYDATGVPVKVDVTIYSSSEEVAEKLEKELKKEVEKLKKEGIDVTLTITKKV
B7: uchl1_2_7539 (protein)
chain: KTKFVGALVEITAKDEKTGKVYRSRRTLIGTESAIEAMAKEIKELVLNFKEETGVPVEVKVTVYAENKETAEKMKKELEKMAKELAKEGIKVEIEVKLVE
B8: uchl1_2_7552 (protein)
chain: KTQFVGVLVTITSTNPETGEVKTVRKTLIGTEEGIEAMAKEILEMALEFKEQTKGPVEVKVEVVVSTEETAKKMEEELKKLEEELKKEGIKVEVEVKVVK
B9: uchl1_2_7526 (protein)
chain: KTKFVGVLVTLTSYNEETGKTYVSRRTLILSESGIEKLSEEILELVDRFKQVNGDNIKVKIHVVSTDEEALEKAKEKVEEAKEELEKRGVEVEVEYELVK
B10: uchl1_2_7519 (protein)
chain: KTVIVGVLVDMRAYDPETGREYRARHTLIGTETAIEAMVEEIRERILAFRDDVGVPVEVDLHIVSSREEVARRLEALLKEMAAELAPEGVTVRISVTVTK
B11: uchl1_2_7527 (protein)
chain: KSKFVGVKVTLTAYNEETGKTYVSTRTLILSESGIENLSKEILDLVERFKQVNGDNIEVDIKAVSTDEEALEKAKKELEKAKKELEAKGVKVNITYELVK
B12: uchl1_2_7540 (protein)
chain: KSVFVGVLVTLRSYDEATGKEYVSRRTLIGTEDSIEALAEEVAELIRAFYEQTGVPVQADVTIVSSSREVAERLAEALRAREAELRAEGVDVTLTITVRV
B13: uchl1_2_7551 (protein)
chain: KSVFVGVLVTIRATDAATGETLVSRRTLIGTESSIKKLAEEVKELVLEFKARTGGPVEVDITVYSSKEEVAKKAKEEFEKLKKELAAEGVTANVNVILSK
B14: uchl1_2_7533 (protein)
chain: KTVFVGVRVTITSRNPETGEVRRAVRTFIFTESSLEALTEEIRELALAFKADHGGATTVRIEAVATREEVAERLRELLERLAEELAAEGIEVEIEVTVVK
B15: uchl1_2_7529 (protein)
chain: KTQFVGALVTMTATDPKTGKTYRARRILIGTADGIPAMMEEIEELALEFQKQTGVPVTVNVTVHVSKEEVAEEVKKKLEELKKRLAEKGITFTYEVIVHK
B16: uchl1_2_7525 (protein)
chain: KTVFVGALLTLTSVDEETGEVYRYRRTLIGTASAIEALAREVEELVLNFRDDVGLPVDAEVHLVASDEETLRRAREAFEKMAERLAEEGITVTITSEVAR
B17: uchl1_2_7541 (protein)
chain: KTKFIGVLVTLTSYDAATGRTYRARRTLIGTESGIEAMAAEVAELVRTFHDATGQPVAVDVRIVSSDEAVAEALEAALKAAEAALKAEGVDVTLTITKDV
B18: uchl1_2_7547 (protein)
chain: KTEFVGVLVTITSVNPETGETFVARRTLIGTASSIEAMAKEIKELALAFKADTKGDTTVDVEVVVSSKEVAEKAKKALEELKKELEAEGIKFNYKITVVE
B19: uchl1_2_7535 (protein)
chain: KTKFVGVLVTLTATDAETGEVKTSRRTFIGTEDSVEALADEVKDYILDYKKDSGKAVKADIKIYSTDEEVVKKLEALLKEKEPELKAAGIEVNITGEVVK
B20: uchl1_2_7548 (protein)
chain: KAEFVGALVTITSTNPETGEVRVARRTLIGLASDIDALMEEIERLVLDFQADTGGATRVRIRIVVSSEEVAERARAAAEEMKARLAAEGIEVEVEIEVVE
B21: uchl1_2_7520 (protein)
chain: KARFVGVLVDMTSTDPETGKTYRSRRNYIGTESAIPAMMAEVKEDVLNFQKNVGLPVKVDLHIVADTQEALDAAKAEAEKMAAELAKEGATVTISGEVAE
B22: uchl1_2_7531 (protein)
chain: KKKTQFVGVLVTVRATRDGRELVARRTFIATESSIDALMAEVERYVRDFVAAAGTPARVAIRAVVSTEETGARVAAALAALAERLAPLAEEIEVTVEVRR
B23: uchl1_2_7532 (protein)
chain: ESVFVGVLVTITSRNEATGETKVARRTLIALESNIEALMEEVKELVLAFKEEHGGKTEVKIEVYATREEVAKRAREVAEKMKEELEAAGIDATVEVKLVK
B24: uchl1_2_7537 (protein)
chain: KTRFVGVKVDIEARNEETGEVFRARRTLIGTADSIPAMAEEVERLVLEFQRRTGVPVRVEVHVYASDEETARLAREEFEKMAERLRKEGIEVRVEVTVVE
B25: uchl1_2_7534 (protein)
chain: KTVFVGVKVTVTVTDPATGKTTTTTRTFIGTADSVDALADAVTDYILRVKADSKADVAAAVTVYSTDKAVVDRAVAALNARVPELAAAGVTVTVTGTVVK
B26: uchl1_2_7521 (protein)
chain: KAEFVGVLVDMTSTDPETGKTYRYRRNYIGTASAIPAMMAEVERDVLNFQENVGLPVDVALHIVASTEAALEAARAEAKKMAARLAAKGAKVTITGEVAK
B27: uchl1_2_7550 (protein)
chain: EPRFVGVLVTVTSTNPETGEVFRSRRNFIGTADAVAAMMAEVEEYVLRFKEVNGGAVAVDLHVVVSTEEDAARARAEAAKLAARLAAEGITATVTVTVVE
B28: uchl1_2_7538 (protein)
chain: KTRFVGVLVKITAKDEKTGKVYRARRTLIGTASGIPAMAEEVERLVLEFQERTGVPVRVEVHVYASDEETAELARREFERMAERLAEHGIEVTVTVTVVE
B29: uchl1_2_7536 (protein)
chain: KTKFVGARVEIEAVDPETGKRYRSRRTLIGTASAIEAMAEEVRRLVLAFKEDVKAPVTVRVTVYASDEETAAKARAAFERMAAELAAEGITVEVEVVLVK
B30: uchl1_2_7543 (protein)
chain: KPVFVGVLLELEARDEATGRVYRARRTLIGTEDGIEAMAEEVRRLVREFWEATGVPVRARVTIVSTREEVAERLRRALEAAHEELRAEGIDVTLEITVRV
B31: uchl1_2_7549 (protein)
chain: EPQFVGVLVTVTSTNPETGKVYKSRRNFIGTADAIPALFKEVLEYVLTFKEANGGKTKVKLEIVVSTKEVAEKAKKEAEKLKKELAKEGIEAEVKITVVE
B32: uchl1_2_7545 (protein)
chain: KTKFVGVLVTLRSYDPETGREYVSRRTLIGTEEAVEAMAEEIAELIRRFHDRTGVPVDVDVTIYSSSKEVAEELKKKLEEEVKKLKAEGIDVTLTVTLKV

Molecular target: UCHL1, P09936
Sequence (P09936 whole entry, looked up, the tested form may be a part): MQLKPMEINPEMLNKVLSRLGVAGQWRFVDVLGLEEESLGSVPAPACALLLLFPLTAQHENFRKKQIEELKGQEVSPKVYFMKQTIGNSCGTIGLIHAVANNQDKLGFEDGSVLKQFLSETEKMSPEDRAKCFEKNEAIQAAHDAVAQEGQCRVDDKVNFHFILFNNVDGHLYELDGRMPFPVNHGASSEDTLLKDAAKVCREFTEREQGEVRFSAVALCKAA
Assay: median log2 fold change of GCK-ALFA target abundance (FLAG IP / Myc IP barcode read proportion) (log2 ratio); each designed protein is fused to an ALFA-tag nanobody in HEK293 cells to bring the named protein to FLAG-tagged glucokinase (GCK); Myc marks an untargeted standard; higher = target protein stabilised (more abundant)
Conditions: target protein: 3xFLAG-MCP-GCK-ALFA reporter; HEK293 landing pad (RPLP)
In short: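 Binders fused to an ALFA nanobody were recombined as a library into HEK293 landing-pad cells, which were induced with 2 μg mL^−1 doxycycline and then transfected to express a FLAG-tagged target and a Myc-tagged standard. After 48 h, circular RNA barcodes recovered by anti-FLAG and anti-Myc immunoprecipitation of lysates were reverse transcribed, amplified and sequenced. Each binder's target abundance is the median log2 ratio of FLAG to Myc barcode read proportions, from barcodes present at ≥10^−7 in both replicates, binders carrying ≥3 barcodes per replicate, a 10^−6 pseudocount and pooled replicates.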

Binder | median log2 fold change
B1 | -0.615
B2 | -1.13
B3 | -0.378
B4 | -0.0683
B5 | -0.455
B6 | -0.358
B7 | -0.811
B8 | 0.325
B9 | -0.696
B10 | -0.204
B11 | -0.63
B12 | -0.377
B13 | -0.159
B14 | -0.457
B15 | -0.784
B16 | 0.0632

Binder | median log2 fold change
B17 | -0.304
B18 | -0.0935
B19 | -0.112
B20 | -0.489
B21 | -1.27
B22 | -0.524
B23 | -0.231
B24 | -0.302
B25 | 0.287
B26 | -1.03
B27 | -0.0947
B28 | -0.55
B29 | -0.837
B30 | 0.327
B31 | -0.1
B32 | 0.0138

From the supplement of paper PMC12632987
